Assay results: PubChem BioAssay (NCI)
The panel holds about 83,000 compounds, 20% with a hit somewhere; the sample as a whole holds those more often.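 Each cell line was grown in a 96-well plate and treated with one concentration of compound for 48 hours. Values below 10 were considered active.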 A number with no mark means an inactive call. Calls of active or inactive are those of the source.

These molecules were tested on HCT-116 colon (assay: NCI-60 one-dose screen, 48 h (100 = growth as untreated, 0 = no growth, -100 = all killed)). Conditions: 10 µM unless noted.

Row | Compound | growth
1 | N#C/C(=C\c1ccc(-c2ccc(Br)cc2)o1)c1nc(-c2cccs2)cs1 | 91%
2 | Cc1cc(C=O)c(C)c2c1[nH]c1ccccc12 | 90.5%
3 | CCCCC[C@H]1C/C=C2/C(=O)C=C[C@@H]2C/C=C\CCCC(=O)O[C@@H](CCCCC)C/C=C2/C(=O)C=C[C@@H]2C/C=C\CCCC(=O)O1 | -96.4% (active)
4 | Cn1nc(-c2ccccc2)c2c(-c3ccccc3)onc2c1=O | 42.5%
5 | CCN1CCN(C(=O)[C@]23CCC(C)(C)C[C@@H]2C2=CC[C@@H]4[C@@]5(C)C/C(=C/c6cccnc6)C(=O)C(C)(C)[C@@H]5CC[C@@]4(C)[C@]2(C)CC3)CC1 | 13.3%
6 | COc1ccc2c(c1)c(-c1nc(-c3cn(C)c4ncccc34)cs1)cn2CCN | 80.5%
7 | Cc1oc(-c2ccccc2Cl)cc1C(=O)Nc1ccc(S(N)(=O)=O)cc1 | 102%
8 | Cn1c(/C(C#N)=C/c2ccc3ccccc3c2)cc2ccccc21 | 8.56% (active)
9 | CCSc1ncnc2c1ncn2C1OC(CO)C(O)C1O (stereo not drawn) | 12%
10 | CCCCN1CCCCn2c1nc1c2c(=O)n(C)c(=O)n1C | 104%
11 | CC(C)(C)c1cc(-n2c(-c3ccc(Cl)cc3)nc3cc(C(=O)Nc4ccc(Cl)cc4)ccc32)n[nH]1 | 28.2%
12 | NC(=O)NCC1CCCCC1 | 106%
13 | CC(=O)N1N=C(c2ccc(C)cc2)CC1c1ccc(Oc2ccc(Br)cc2)cc1 (stereo not drawn) | 87.3%
14 | O=C(/C=C/c1cccc2ccccc12)Nc1ncc(Cc2ccccc2)s1 | 8.93% (active)
15 | COc1ccc2c(c1)C(Br)=C(CCO)C2c1ccccc1 (stereo not drawn) | 57.3%
16 | C=C1C(=O)O[C@H]2[C@H]1CC/C(Cn1cc(-c3ccc(F)cc3)nn1)=C\CC[C@@]1(C)O[C@@H]21 | -86% (active)
17 | OCC1OC(n2cnc3c(Cl)ncnc32)CC1O (stereo not drawn) | 94.1%
18 | Cn1cc(-c2csc(-c3cn(CCN)c4ccccc34)n2)c2cccnc21 | 36.9%
19 | COc1cc(/C=C2\C(=O)N(CC(O)COc3cc(O)c4c(=O)cc(-c5ccccc5)oc4c3)c3ccccc32)cc(OC)c1O (stereo not drawn) | 78.4%
20 | C=C(C)[C@@H]1CC[C@]2(C(=O)O)CC[C@]3(C)[C@H](CC[C@@H]4[C@@]5(C)C/C(=C/c6ccc(OC)cc6)C(=O)C(C)(C)[C@@H]5CC[C@]43C)[C@@H]12 | 5.84% (active)

Row | Compound | growth
21 | O=C1c2cccc3cccc(c23)C(=O)N1CC#Cc1ccc2c3c(cccc13)C(=O)N(CCO)C2=O | 78.4%
22 | CN1CCN(CCOc2ccc(-c3cnc4c(-c5ccccc5F)cnn4c3)cc2)CC1 | 3.73% (active)
23 | CCN(CC)CCCCCCNc1ccnc2cc(Cl)ccc12 | 59.1%
24 | C/C(Cc1ccc(Cl)cc1)=C(/c1ccc(Cl)cc1)c1ccc(OCCN2CCCC2)cc1 | 30.7%
25 | Cc1ccc(N(CC(=O)Nc2ccc(S(=O)(=O)N3CCC(N4CCCC4)CC3)cc2)S(=O)(=O)c2ccc(Cl)cc2)cc1 | -70.5% (active)
26 | Cn1cc(-c2csc(-c3c[nH]c4ccccc34)n2)c2cccnc21 | 30.5%
27 | C(=C\c1c[nH]c2ccccc12)/c1ccc2ccccc2n1 | 65.9%
28 | COc1cccc(-c2nn(-c3ccccc3)cc2-c2ccnc(NCCCNS(=O)(=O)c3ccc(Cl)cc3)c2)c1 | 31.1%
29 | Cc1ccncc1C(=O)O | 107%
30 | Cc1cccc(C)c1NC(=O)CSC(=S)N1CCN(CCOCCO)CC1 | 108%
31 | Cc1cc(Cl)nc(N(CCNc2ccnc3cc(Cl)ccc23)Cc2ccco2)n1 | 13.6%
32 | COC(=O)[C@]12CC[C@@H](C)[C@H](C)[C@@H]1C1=CC[C@@H]3[C@@]4(C)C[C@@H](O)[C@H](O)[C@@](C)(CO)C4=CC[C@@]3(C)[C@]1(C)CC2 | -37.5% (active)
33 | Fc1ccc2nc(-c3cc(-c4ccc5c(c4)OCO5)n[nH]3)[nH]c2c1 | 49.6%
34 | COc1cc2[nH]c(C(=O)c3cc(OC)c(OC)c(OC)c3)c(N)c2cc1C#CCO | 10%
35 | COc1ccc(-c2cc(-c3cccs3)n(N=O)c(=O)c2C#N)cc1 | 105%
36 | Cc1ccc(Sc2sc(-c3ccccc3)nc2[P+](c2ccccc2)(c2ccccc2)c2ccccc2)cc1 | -14.3% (active)
37 | NS(=O)(=O)c1ccc(CCNC(=O)/C=C/c2ccc(Cl)cc2)cc1 | 100%
38 | Cc1cc2nc3c4cc(Cl)ccc4n(CCN(C)C)c3nc2cc1C | -12.7% (active)
39 | Cc1ccc(S(=O)(=O)Nc2ccc(-c3cc(-c4cccc(F)c4)c(C#N)c(N)n3)cc2)cc1 | -73.2% (active)

Each molecule was assayed on HCC-2998 colon in the same assay as above. Conditions: 10 µM unless noted.

Row | Compound | growth
40 | N#C/C(=C\c1ccc(-c2ccc(Br)cc2)o1)c1nc(-c2cccs2)cs1 | 91.8%
41 | Cc1cc(C=O)c(C)c2c1[nH]c1ccccc12 | 106%
42 | CCCCC[C@H]1C/C=C2/C(=O)C=C[C@@H]2C/C=C\CCCC(=O)O[C@@H](CCCCC)C/C=C2/C(=O)C=C[C@@H]2C/C=C\CCCC(=O)O1 | -79.5% (active)
43 | Cn1nc(-c2ccccc2)c2c(-c3ccccc3)onc2c1=O | 74.5%
44 | CCN1CCN(C(=O)[C@]23CCC(C)(C)C[C@@H]2C2=CC[C@@H]4[C@@]5(C)C/C(=C/c6cccnc6)C(=O)C(C)(C)[C@@H]5CC[C@@]4(C)[C@]2(C)CC3)CC1 | 18.9%
45 | COc1ccc2c(c1)c(-c1nc(-c3cn(C)c4ncccc34)cs1)cn2CCN | 55%
46 | Cc1oc(-c2ccccc2Cl)cc1C(=O)Nc1ccc(S(N)(=O)=O)cc1 | 103%
47 | Cn1c(/C(C#N)=C/c2ccc3ccccc3c2)cc2ccccc21 | 16.9%
48 | CCSc1ncnc2c1ncn2C1OC(CO)C(O)C1O (stereo not drawn) | 8.16% (active)
49 | CCCCN1CCCCn2c1nc1c2c(=O)n(C)c(=O)n1C | 95.9%
50 | CC(C)(C)c1cc(-n2c(-c3ccc(Cl)cc3)nc3cc(C(=O)Nc4ccc(Cl)cc4)ccc32)n[nH]1 | 63.9%
51 | NC(=O)NCC1CCCCC1 | 95.5%
52 | CC(=O)N1N=C(c2ccc(C)cc2)CC1c1ccc(Oc2ccc(Br)cc2)cc1 (stereo not drawn) | 96.9%
53 | O=C(/C=C/c1cccc2ccccc12)Nc1ncc(Cc2ccccc2)s1 | 54.3%
54 | COc1ccc2c(c1)C(Br)=C(CCO)C2c1ccccc1 (stereo not drawn) | 49.3%
55 | C=C1C(=O)O[C@H]2[C@H]1CC/C(Cn1cc(-c3ccc(F)cc3)nn1)=C\CC[C@@]1(C)O[C@@H]21 | -11.6% (active)
56 | OCC1OC(n2cnc3c(Cl)ncnc32)CC1O (stereo not drawn) | 108%
57 | Cn1cc(-c2csc(-c3cn(CCN)c4ccccc34)n2)c2cccnc21 | 65.3%
58 | COc1cc(/C=C2\C(=O)N(CC(O)COc3cc(O)c4c(=O)cc(-c5ccccc5)oc4c3)c3ccccc32)cc(OC)c1O (stereo not drawn) | 99.7%
59 | C=C(C)[C@@H]1CC[C@]2(C(=O)O)CC[C@]3(C)[C@H](CC[C@@H]4[C@@]5(C)C/C(=C/c6ccc(OC)cc6)C(=O)C(C)(C)[C@@H]5CC[C@]43C)[C@@H]12 | 21.7%

Row | Compound | growth
60 | O=C1c2cccc3cccc(c23)C(=O)N1CC#Cc1ccc2c3c(cccc13)C(=O)N(CCO)C2=O | 106%
61 | CN1CCN(CCOc2ccc(-c3cnc4c(-c5ccccc5F)cnn4c3)cc2)CC1 | 22.4%
62 | CCN(CC)CCCCCCNc1ccnc2cc(Cl)ccc12 | 107%
63 | C/C(Cc1ccc(Cl)cc1)=C(/c1ccc(Cl)cc1)c1ccc(OCCN2CCCC2)cc1 | 68.7%
64 | Cc1ccc(N(CC(=O)Nc2ccc(S(=O)(=O)N3CCC(N4CCCC4)CC3)cc2)S(=O)(=O)c2ccc(Cl)cc2)cc1 | -48.9% (active)
65 | Cn1cc(-c2csc(-c3c[nH]c4ccccc34)n2)c2cccnc21 | 33.2%
66 | C(=C\c1c[nH]c2ccccc12)/c1ccc2ccccc2n1 | 97.8%
67 | COc1cccc(-c2nn(-c3ccccc3)cc2-c2ccnc(NCCCNS(=O)(=O)c3ccc(Cl)cc3)c2)c1 | 33.5%
68 | Cc1ccncc1C(=O)O | 116%
69 | Cc1cccc(C)c1NC(=O)CSC(=S)N1CCN(CCOCCO)CC1 | 97.6%
70 | Cc1cc(Cl)nc(N(CCNc2ccnc3cc(Cl)ccc23)Cc2ccco2)n1 | 91.1%
71 | COC(=O)[C@]12CC[C@@H](C)[C@H](C)[C@@H]1C1=CC[C@@H]3[C@@]4(C)C[C@@H](O)[C@H](O)[C@@](C)(CO)C4=CC[C@@]3(C)[C@]1(C)CC2 | -86.5% (active)
72 | Fc1ccc2nc(-c3cc(-c4ccc5c(c4)OCO5)n[nH]3)[nH]c2c1 | 71.9%
73 | COc1cc2[nH]c(C(=O)c3cc(OC)c(OC)c(OC)c3)c(N)c2cc1C#CCO | 13.5%
74 | COc1ccc(-c2cc(-c3cccs3)n(N=O)c(=O)c2C#N)cc1 | 112%
75 | Cc1ccc(Sc2sc(-c3ccccc3)nc2[P+](c2ccccc2)(c2ccccc2)c2ccccc2)cc1 | -11.2% (active)
76 | NS(=O)(=O)c1ccc(CCNC(=O)/C=C/c2ccc(Cl)cc2)cc1 | 116%
77 | Cc1cc2nc3c4cc(Cl)ccc4n(CCN(C)C)c3nc2cc1C | -23.7% (active)
78 | Cc1ccc(S(=O)(=O)Nc2ccc(-c3cc(-c4cccc(F)c4)c(C#N)c(N)n3)cc2)cc1 | 39.7%
